The results in this text go back to PubChem BioAssay (EPA / NIEHS).

The source made the active and inactive calls. The calls were made as follows: active = hit-call score of the fitted dose curve at least 0.9, where 1 is the maximum; inactive = score below 0.9.

Read-out in test [1]: urokinase plasminogen activator (uPA), PLAU (gene 5328)
Description: BSK_KF3CT_uPA: BioMAP Diversity Plus: KF3CT Assay for urokinase plasminogen activator (uPA) Biomarker Activity (AID 2283075). As to conditions: primary human keratinocytes with fibroblasts; actives raise or lower the signal. The method in brief: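 ELISA readout of uPA, analyzed for signal gain or loss relative to DMSO, from a human primary keratinocyte–foreskin fibroblast co-culture measured 24 h after chemical treatment.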

Read-out in test [2]: CD40, CD40 (gene 958)
The test can be described thus: BSK_LPS_CD40: BioMAP Diversity Plus: LPS Assay for CD40 Biomarker Activity (AID 2283076). As to conditions: primary human HUVEC with PBMC; actives raise or lower the signal. The method in brief: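 Primary human umbilical vein endothelial cells co-cultured with peripheral blood mononuclear cells, LPS-stimulated, were dosed with chemical and read 24 h later. CD40 levels were measured by ELISA and fitted bidirectionally against DMSO as negative control and baseline.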

Read-out in test [3]: E-selectin (Homo sapiens) (UniProt P16581)
Description: BSK_LPS_Eselectin: BioMAP Diversity Plus: LPS Assay for Eselectin Biomarker Activity (AID 2283077). As to conditions: primary human HUVEC with PBMC; actives raise or lower the signal. The method in brief: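 Human umbilical vein endothelial cells co-cultured with peripheral blood mononuclear cells under LPS stimulation; E-selectin measured by ELISA 24 h after chemical dosing. Activity fitted bidirectionally against DMSO as negative control and baseline.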

Read-out in test [4]: Interleukin-8 (IL8), CXCL8 (gene 3576)
Description: BSK_LPS_IL8: BioMAP Diversity Plus: LPS Assay for Interleukin-8 (IL8) Biomarker Activity (AID 2283078). As to conditions: primary human HUVEC with PBMC; actives raise or lower the signal. The method in brief: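 Human umbilical vein endothelial cells co-cultured with PBMC were stimulated with LPS; IL-8 levels were measured by ELISA 24 h after chemical dosing. Activity was fitted bidirectionally against DMSO as negative control and baseline.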

The nature of test [5]: BSK_LPS_SRB: Viability Assessment in the BioMAP Diversity Plus: LPS Assay (AID 2283079).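 Also: total protein by sulforhodamine B absorbance as a cytotoxicity measure; measured one day after compound addition; fitted in both directions against DMSO so loss or gain of signal counts.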 As to conditions: primary human HUVEC with PBMC. The method in brief:
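Human umbilical vein endothelial cells co-cultured with PBMC (LPS system) were dosed for 24 h. Total protein was stained with 0.1% sulforhodamine B after 10% TCA fixation, read at 560 nm, and fitted bidirectionally against DMSO baseline.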

Read-out in test [6]: Interleukin-1 alpha (IL1a), IL1A (gene 3552)
Description: BSK_LPS_IL1a: BioMAP Diversity Plus: LPS Assay for Interleukin-1 alpha (IL1a) Biomarker Activity (AID 2283080). As to conditions: primary human HUVEC with PBMC; actives raise or lower the signal. The method in brief:
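Human umbilical vein endothelial cells co-cultured with peripheral blood mononuclear cells were LPS-stimulated and exposed to test chemicals for 24 h. IL-1 alpha was quantified by ELISA, with bidirectional curve fitting against DMSO as the negative control and baseline.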

Read-out in test [7]: Monocyte Chemoattractant Protein-1 (MCP1), CCL2 (gene 6347)
The test can be described thus: BSK_LPS_MCP1: BioMAP Diversity Plus: LPS Assay for Monocyte Chemoattractant Protein-1 (MCP1) Biomarker Activity (AID 2283081).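 As to AC50: co-culture stimulated with LPS; secreted MCP-1 protein quantified by ELISA in culture supernatant.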 As to conditions: primary human HUVEC with PBMC; actives raise or lower the signal. The method in brief: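 HUVEC plus PBMC co-culture (human primary cells, LPS system) exposed to test chemical for 24 h; MCP-1 measured by ELISA. Bidirectional curve fitting against DMSO baseline; parallel SRB total-protein staining flags overt cytotoxicity.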

The nature of test [8]: BSK_LPS_PGE2: BioMAP Diversity Plus: LPS Assay for Prostaglandin E2 (PGE2) Biomarker Activity (AID 2283082). As to conditions: primary human HUVEC with PBMC; actives raise or lower the signal. An outline of the steps:
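LPS-activated HUVEC/PBMC co-culture; cmpd dosed, 24 h; PGE2 by ELISA; bidirectional fit vs DMSO; SRB (0.1%, TCA-fixed, 560 nm) in parallel plates for overt cytotox.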

Read-out in test [9]: Macrophage colony-stimulating factor (MCSF), CSF1 (gene 1435)
Description: BSK_LPS_MCSF: BioMAP Diversity Plus: LPS Assay for Macrophage colony-stimulating factor (MCSF) Biomarker Activity (AID 2283083). As to conditions: primary human HUVEC with PBMC; actives raise or lower the signal. The method in brief:
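Human umbilical vein endothelial cells co-cultured with peripheral blood mononuclear cells were exposed to compound for 24 h. M-CSF levels were measured by ELISA, and bidirectional curve fitting used DMSO as the negative control and baseline.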

Read-out in test [10]: Tissue Factor, F3 (gene 2152)
Description: BSK_LPS_TissueFactor: BioMAP Diversity Plus: LPS Assay for Tissue Factor Biomarker Activity (AID 2283084). As to conditions: primary human HUVEC with PBMC; actives raise or lower the signal. An outline of the steps: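 Human umbilical vein endothelial cells co-cultured with peripheral blood mononuclear cells were dosed and stimulated with LPS. Cell-surface CD142 was quantified by ELISA at 24 h. Activity was fitted bidirectionally against DMSO baseline.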

Read-out in test [11]: Tumor necrosis factor (Homo sapiens) (UniProt P01375)
Description: BSK_LPS_TNFa: BioMAP Diversity Plus: LPS Assay for Tumour Necrosis Factor alpha (TNFa) Biomarker Activity (AID 2283085). As to conditions: primary human HUVEC with PBMC; actives raise or lower the signal. An outline of the steps: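 Read-out is ELISA of TNFa in primary human endothelial cell–PBMC co-cultures at 24 h after compound. Activity in either direction was fitted against DMSO.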

Read-out in test [12]: Vascular cell adhesion molecule 1 (VCAM1), VCAM1 (gene 7412)
Description: BSK_LPS_VCAM1: BioMAP Diversity Plus: LPS Assay for Vascular cell adhesion molecule 1 (VCAM1) Biomarker Activity (AID 2283086). As to conditions: primary human HUVEC with PBMC; actives raise or lower the signal. An outline of the steps:
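HUVEC + PBMC co-culture, LPS system; compound 24 h; VCAM-1 by ELISA; bidirectional fit vs DMSO control; parallel SRB (0.1%, TCA-fixed, 560 nm) for cytotoxicity.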

Read-out in test [13]: CD38, CD38 (gene 952)
Description: BSK_SAg_CD38: BioMAP Diversity Plus: SAg Assay for CD38 Biomarker Activity (AID 2283087). As to conditions: primary human HUVEC with PBMC; actives raise or lower the signal. An outline of the steps: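 Human HUVEC plus PBMC co-culture stimulated with superantigen; CD38 measured by ELISA 24 h after chemical dosing. Fluorescence read-out, bidirectional fit against DMSO; cytotoxicity tracked in parallel by SRB and Alamar Blue.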

Read-out in test [14]: CD40, CD40 (gene 958)
Description: BSK_SAg_CD40: BioMAP Diversity Plus: SAg Assay for CD40 Biomarker Activity (AID 2283088). As to conditions: primary human HUVEC with PBMC; actives raise or lower the signal. The method in brief: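 Human umbilical vein endothelial cells co-cultured with PBMC; CD40 levels measured by ELISA with fluorescence read-out 24 h after chemical dosing. Gain or loss of signal fitted bidirectionally against DMSO baseline.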

Read-out in test [15]: CD69, CD69 (gene 969)
Description: BSK_SAg_CD69: BioMAP Diversity Plus: SAg Assay for CD69 Biomarker Activity (AID 2283089). As to conditions: primary human HUVEC with PBMC; actives raise or lower the signal. The method in brief:
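Endothelial/PBMC co-culture; chemical added; 24 h incubation; CD69 ELISA with fluorescence detection; bidirectional fit vs DMSO.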

Read-out in test [16]: Monocyte Chemoattractant Protein-1 (MCP1), CCL2 (gene 6347)
The test can be described thus: BSK_SAg_MCP1: BioMAP Diversity Plus: SAg Assay for Monocyte Chemoattractant Protein-1 (MCP1) Biomarker Activity (AID 2283090). As to conditions: primary human HUVEC with PBMC; actives raise or lower the signal. An outline of the steps:
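MCP-1 levels in the endothelial–PBMC SAg co-culture were quantified by ELISA at 24 h post-dosing; both increases and decreases versus DMSO scored. Cytotoxicity monitored by SRB total protein in parallel cultures.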

Read-out in test [17]: E-selectin (Homo sapiens) (UniProt P16581)
The test can be described thus: BSK_SAg_Eselectin: BioMAP Diversity Plus: SAg Assay for Eselectin Biomarker Activity (AID 2283091). As to conditions: primary human HUVEC with PBMC; actives raise or lower the signal. The method in brief:
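HUVEC co-cultured with PBMC, compound dosed then read at 24 h; E-selectin measured by ELISA. Activity fitted bidirectionally against DMSO as negative control and baseline.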

Read-out in test [18]: Monokine induced gamma interferon (MIG), CXCL9 (gene 4283)
Description: BSK_SAg_MIG: BioMAP Diversity Plus: SAg Assay for Monokine induced gamma interferon (MIG) Biomarker Activity (AID 2283092). As to conditions: primary human HUVEC with PBMC; actives raise or lower the signal. An outline of the steps: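 Measures CXCL9 protein by ELISA in a human vascular primary-cell co-culture (umbilical vein endothelium with PBMC) 24 h after chemical addition. Activity is scored up or down from the DMSO control.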

A short description of test [19]: BSK_SAg_PBMCCytotoxicity: PBMC Cytotoxicity Assessment in the BioMAP Diversity Plus: SAg Assay (AID 2283093).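 Also: PBMC viability measured as Alamar Blue reduction fluorescence at 546/580 nm; fitted both ways against DMSO so a hit may be loss or gain of signal.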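 As to AC50: PBMC superantigen activated with SEB plus TSST-1 one hour after compound addition.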 As to conditions: primary human HUVEC with PBMC. An outline of the steps: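 Compound added to 75,000 PBMC/well for 1 h; SEB and TSST-1 then added at 20 ng/mL final each; 90 h incubation; Alamar Blue 6 h; read 546/580 nm ex/em. Activity fitted bidirectionally relative to DMSO baseline.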

Read-out in test [20]: Interleukin-8 (IL8), CXCL8 (gene 3576)
The test can be described thus: BSK_SAg_IL8: BioMAP Diversity Plus: SAg Assay for Interleukin-8 (IL8) Biomarker Activity (AID 2283094). As to conditions: primary human HUVEC with PBMC; actives raise or lower the signal. The method in brief: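 ELISA read-out of IL-8 in a primary human vascular co-culture (umbilical vein endothelium plus PBMC), taken 24 h after compound addition. Values derive from bidirectional fits against DMSO negative controls.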

Chain of E-selectin (Homo sapiens) (P16581 whole entry, looked up): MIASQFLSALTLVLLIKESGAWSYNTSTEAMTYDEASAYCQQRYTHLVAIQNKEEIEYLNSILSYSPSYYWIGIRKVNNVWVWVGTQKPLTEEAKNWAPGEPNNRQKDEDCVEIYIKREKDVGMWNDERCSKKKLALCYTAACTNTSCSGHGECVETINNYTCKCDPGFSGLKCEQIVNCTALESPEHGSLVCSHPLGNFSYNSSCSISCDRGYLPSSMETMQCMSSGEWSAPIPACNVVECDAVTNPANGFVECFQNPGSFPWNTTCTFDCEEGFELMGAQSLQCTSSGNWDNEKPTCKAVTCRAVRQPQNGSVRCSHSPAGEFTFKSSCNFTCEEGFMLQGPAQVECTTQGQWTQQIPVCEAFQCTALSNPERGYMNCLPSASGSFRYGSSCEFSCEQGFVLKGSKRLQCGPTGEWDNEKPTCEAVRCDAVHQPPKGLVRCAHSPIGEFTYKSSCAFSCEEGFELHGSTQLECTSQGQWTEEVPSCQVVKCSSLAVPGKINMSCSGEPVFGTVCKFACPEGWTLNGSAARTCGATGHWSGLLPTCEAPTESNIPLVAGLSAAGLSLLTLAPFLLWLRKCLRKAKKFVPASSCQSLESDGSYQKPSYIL
Chain of Tumor necrosis factor (Homo sapiens) (P01375 whole entry, looked up): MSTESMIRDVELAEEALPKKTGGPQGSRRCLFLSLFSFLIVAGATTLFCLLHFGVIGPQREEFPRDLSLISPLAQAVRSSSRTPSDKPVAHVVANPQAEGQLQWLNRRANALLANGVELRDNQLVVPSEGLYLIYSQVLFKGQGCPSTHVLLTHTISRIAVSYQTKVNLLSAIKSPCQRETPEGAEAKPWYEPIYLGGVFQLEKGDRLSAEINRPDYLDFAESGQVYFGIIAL

Regarding `CCCCCCCC(=O)OC`, the result in test [1], in test [2], in test [3], in test [4], in test [5] and in [6] was inactive. Further, the result in test [7], in test [8], in test [9], in [10], in [11] and in test [12] was inactive. The outcome in [13], in [14], in test [15], in [16], in test [17] and in test [18] was inactive. Moreover, the result in [19] and in [20] was inactive.

On to `O=Cc1ccccc1C=O`, for which the result in test [1], in test [2], in test [3], in test [4], in [5] and in test [6] was inactive. In addition, the outcome in test [7], in test [8], in test [9], in test [10], in test [12] and in test [13] was inactive. For the same molecule, the result in test [14], in test [15], in [16], in test [17], in [18] and in test [20] was inactive. The AC50 (commonly the concentration at which the activity in the assay is half-maximal) in test [11] is 1.53 µM (active).

For the molecule `CN(C)C(=O)NC1(c2ccccc2)CCN(CCC[C@]2(c3ccc(Cl)c(Cl)c3)CCCN(C(=O)c3ccccc3)C2)CC1`, the outcome in test [1], in test [2], in [3], in test [5], in test [6] and in [7] was inactive. In addition, the outcome in test [8], in [9], in [10], in test [11], in test [13] and in test [14] was inactive. For the same molecule, the result in test [15], in [16], in [17], in [18] and in [20] was inactive. Besides, the AC50 was 8.1 µM (active) in [4], 6.96 µM (active) in test [12] and 7.62 µM (active) in test [19].

As for `CCCCc1nc2cccnc2n1Cc1ccc(-c2ccccc2-c2nnn[nH]2)cc1`, the outcome in test [1], in test [2], in [3], in test [4], in [5] and in test [6] was inactive. Further, the outcome in [7], in test [8], in [9], in test [11], in test [12] and in [13] was inactive. For the same molecule, the result in test [14], in [15], in [16], in test [17], in test [18] and in [19] was inactive. Besides, the outcome in [20] was inactive.

Regarding `CCCCOC(=O)CCCCC(=O)OCCCC`, the outcome in [1], in test [2], in test [3], in test [4], in [5] and in test [6] was inactive. For the same molecule, the result in [7], in test [8], in [9], in [10], in test [11] and in [12] was inactive. Besides, the result in [13], in test [14], in test [15], in test [16], in test [17] and in test [18] was inactive. For the same molecule, the result in [19] and in test [20] was inactive.

Take `Cc1cc(SC2=C(O)C[C@@](CCc3ccc(N)cc3)(C(C)C)OC2=O)c(C(C)(C)C)cc1CO`: the result in test [1], in test [2], in test [3], in [4], in test [5] and in test [6] was inactive. In addition, the result in test [7], in test [8], in [9], in [10], in test [12] and in test [13] was inactive. Further, the result in test [14], in [15], in [16], in test [17], in test [18] and in [19] was inactive. The result in [20] was inactive. In addition, the AC50 in test [11] is 20 µM (active).

As to `CC(C)OC(=O)C(C)(C)Oc1ccc(C(=O)c2ccc(Cl)cc2)cc1`, the outcome in test [1], in test [3], in test [6], in [8], in test [10] and in test [11] was inactive. In addition, the result in [18] and in test [19] was inactive. In addition, the AC50 in test [2] was 29.4 µM (active); in [4], 32 µM (active); in test [5] it was 27.8 µM (active); in [7] it was 29.7 µM (active); in test [9], 27.3 µM (active); in test [12] it was 32.2 µM (active). Also, the AC50 was 16.1 µM (active) in [13], 20 µM (active) in test [16], 33.5 µM (active) in test [17] and 29.1 µM (active) in [20].
